Data on four compounds can be found in PubChem BioAssay (EPA / NIEHS).

Inconclusive results are not listed. Calls of active or inactive are those of the source. How the source made its calls, unless noted: active means hit-call score of the fitted dose curve at least 0.9, where 1 is the maximum; inactive means score below 0.9.

Read-out in test [1]: Nuclear factor erythroid 2-related factor 2 (Homo sapiens) (UniProt Q16236)
Kind of test: LTEA_HepaRG_NFE2L2: Life Technologies and Expression Analysis (LTEA) Assay for Nuclear factor erythroid 2-related factor 2 (NFE2L2) Transcription Factor using HepaRG (AID 2283527).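 On outcome: TaqMan qRT-PCR transcript level normalised to ACTB GAPDH and POLR2A housekeeping genes.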 Conditions: mRNA level, 48 h; actives raise or lower the signal. A digest of the protocol:
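Differentiated human HepaRG cells in serum-free induction medium were exposed for 48 h to eight concentrations (top 100 uM, half-log dilutions, 0.5% DMSO), in duplicate. NFE2L2 mRNA was quantified by TaqMan qRT-PCR, normalized to ACTB, GAPDH and POLR2A, with bidirectional fitting versus DMSO.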

Read-out in test [2]: succinate dehydrogenase complex iron sulfur subunit B (SDHB), SDHB (gene 6390)
Kind of test: LTEA_HepaRG_SDHB: Life Technologies and Expression Analysis (LTEA) Assay for succinate dehydrogenase complex iron sulfur subunit B (SDHB) using HepaRG (AID 2283528). Particulars: mRNA level, 48 h; actives raise or lower the signal. A digest of the protocol: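 HepaRG cells (~100,000/well, plated 48 h) exposed in duplicate for 48 h in serum-free induction medium to 8-point half-log series from 100 uM in 0.5% DMSO; mRNA by qRT-PCR normalised to ACTB, GAPDH, POLR2A; bidirectional fit versus DMSO.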

Read-out in test [3]: Signal transducer and activator of transcription 3 (Homo sapiens) (UniProt P40763)
Put plainly: LTEA_HepaRG_STAT3: Life Technologies and Expression Analysis (LTEA) Assay for Signal transducer and activator of transcription (STAT3) using HepaRG (AID 2283529). Conditions: mRNA level, 48 h; actives raise or lower the signal. In short, it runs like this: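 Differentiated human HepaRG cells in serum-free induction medium were exposed in duplicate for 48 h to eight half-log concentrations up to 100 uM in 0.5% DMSO. STAT3 mRNA was quantified by TaqMan qRT-PCR, normalized to ACTB, GAPDH and POLR2A, and fitted bidirectionally against DMSO.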

Read-out in test [4]: solute carrier (SLCO1B1), SLCO1B1 (gene 10599)
Put plainly: LTEA_HepaRG_SLCO1B1: Life Technologies and Expression Analysis (LTEA) Assay for solute carrier (SLCO1B1) using HepaRG (AID 2283530). Particulars: mRNA level, 48 h; actives raise or lower the signal. In short, it runs like this:
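Gain or loss of SLCO1B1 mRNA is fitted against the 0.5% DMSO vehicle in human HepaRG liver cells treated 48 h at up to 100 uM in half-log steps. Expression comes from qRT-PCR normalized to endogenous controls.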

Read-out in test [5]: sulfotransferase 2A1 (SULT2A1), SULT2A1 (gene 6822)
Put plainly: LTEA_HepaRG_SULT2A1: Life Technologies and Expression Analysis (LTEA) Assay for sulfotransferase 2A1 (SULT2A1) using HepaRG (AID 2283531). Conditions: mRNA level, 48 h; actives raise or lower the signal. In short, it runs like this:
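Cells were plated and cultured 48 h, switched to serum-free induction medium, then dosed in duplicate for 48 h (8 concentrations, max 100 uM). RNA was isolated and SULT2A1 expression measured by qRT-PCR; gain or loss of signal fitted relative to DMSO.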

Read-out in test [6]: Transforming Growth Factor (TGFA), TGFA (gene 7039)
Kind of test: LTEA_HepaRG_TGFA: Life Technologies and Expression Analysis (LTEA) Assay for Transforming Growth Factor (TGFA) using HepaRG (AID 2283532). Particulars: mRNA level, 48 h; actives raise or lower the signal. In short, it runs like this:
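Differentiated human HepaRG cells, plated 48 h then switched to serum-free induction medium, were exposed in duplicate for 48 h to 8-point half-log series from 100 uM in 0.5% DMSO. TGFA mRNA measured by qRT-PCR, normalized to ACTB/GAPDH/POLR2A, bidirectional fit versus DMSO.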

Read-out in test [7]: Transforming Growth Factor (TGFB1), TGFB1 (gene 7040)
Put plainly: LTEA_HepaRG_TGFB1: Life Technologies and Expression Analysis (LTEA) Assay for Transforming Growth Factor (TGFB1) Transporter using HepaRG (AID 2283533). Conditions: mRNA level, 48 h; actives raise or lower the signal. A digest of the protocol:
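Expression change of TGFB1 in human HepaRG cells is measured after a 48 h chemical exposure, up to 100 uM in 0.5% DMSO vehicle. Curves are fitted in both directions relative to the DMSO baseline.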

Read-out in test [8]: TIMP1, TIMP1 (gene 7076)
Kind of test: LTEA_HepaRG_TIMP1: Life Technologies and Expression Analysis (LTEA) Assay for TIMP1 using HepaRG (AID 2283534). Conditions: mRNA level, 48 h; actives raise or lower the signal. A digest of the protocol: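 We dosed human liver HepaRG cultures for 48 hours with up to 100 uM test chemical and measured TIMP1 expression by qRT-PCR. Activity in either direction is fitted relative to the 0.5% DMSO vehicle.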

Read-out in test [9]: Tumor necrosis factor receptor 1 (TNFRSF1A), TNFRSF1A (gene 7132)
Put plainly: LTEA_HepaRG_TNFRSF1A: Life Technologies and Expression Analysis (LTEA) Assay for Tumor necrosis factor receptor 1 (TNFRSF1A) using HepaRG (AID 2283535). Particulars: mRNA level, 48 h; actives raise or lower the signal. A digest of the protocol:
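Expression of TNFRSF1A in human HepaRG liver cells was measured by qRT-PCR 48 h after chemical dosing (maximum 100 uM). Bidirectional curve fitting used 0.5% DMSO as baseline.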

Read-out in test [10]: Thyroid Hormone Responsive (THRSP), THRSP (gene 7069)
Put plainly: LTEA_HepaRG_THRSP: Life Technologies and Expression Analysis (LTEA) Assay for Thyroid Hormone Responsive (THRSP) using HepaRG (AID 2283536). Particulars: mRNA level, 48 h; actives raise or lower the signal. A digest of the protocol: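 Differentiated human HepaRG cells were exposed in duplicate for 48 h in serum-free induction medium to eight concentrations (top 100 uM, half-log steps, 0.5% DMSO). Expression was quantified by TaqMan qRT-PCR, normalized to ACTB, GAPDH and POLR2A, with bidirectional fitting against DMSO.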

Read-out in test [11]: UDP glucuronosyltransferase (UGT1A1), UGT1A1 (gene 54658)
Put plainly: LTEA_HepaRG_UGT1A1: Life Technologies and Expression Analysis (LTEA) Assay for UDP glucuronosyltransferase (UGT1A1) using HepaRG (AID 2283538). Conditions: mRNA level, 48 h; actives raise or lower the signal. In short, it runs like this: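 HepaRG cells, 0.5% DMSO vehicle, 48 h exposure in serum-free induction medium to 8-point half-log series topping at 100 uM, in duplicate. UGT1A1 mRNA by Fluidigm qRT-PCR, normalized to ACTB/GAPDH/POLR2A; bidirectional fit versus DMSO.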

Read-out in test [12]: UDP glucuronosyltransferase (UGT1A6), UGT1A6 (gene 54578)
Put plainly: LTEA_HepaRG_UGT1A6: Life Technologies and Expression Analysis (LTEA) Assay for UDP glucuronosyltransferase (UGT1A6) using HepaRG (AID 2283539). Particulars: mRNA level, 48 h; actives raise or lower the signal. A digest of the protocol:
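Endpoint is UGT1A6 transcript induction or loss in a human liver cell line, quantified by TaqMan qRT-PCR 48 h after dosing. Concentrations ran from 100 uM downward in half-log steps in 0.5% DMSO; activity was fitted in both directions versus vehicle.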

Read-out in test [13]: X-box binding protein 1 (XBP1), XBP1 (gene 7494)
Kind of test: LTEA_HepaRG_XBP1: Life Technologies and Expression Analysis (LTEA) Assay for X-box binding protein 1 (XBP1) using HepaRG (AID 2283540). Particulars: mRNA level, 48 h; actives raise or lower the signal. A digest of the protocol:
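Human HepaRG monolayers receive test chemical for 48 h across an eight-point half-log series starting at 100 uM. XBP1 mRNA gain or loss is scored against DMSO by qRT-PCR.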

The nature of test [14]: LTEA_HepaRG_LDH_cytotoxicity: Cytotoxicity Assessment in the Life Technologies and Expression Analysis (LTEA) Assay (AID 2283563; active means hit-call score of the fitted dose curve at least 0.9, where 1 is the maximum;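 on AC50: LDH activity released into spent culture medium as a marker of cell death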). A digest of the protocol: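 Human HepaRG hepatic cells are treated with test chemicals for 48 h at up to 100 uM in 0.5% DMSO. Cytotoxicity is scored from medium LDH against the vehicle control.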
Read-out in test [15]: Cellular tumor antigen p53 (Homo sapiens) (UniProt P04637)
Put plainly: LTEA_HepaRG_TP53: Life Technologies and Expression Analysis (LTEA) Assay for Tumor Protein P53 (TP53) using HepaRG (AID 2283537). Conditions: mRNA level, 48 h; actives raise or lower the signal. In short, it runs like this:
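Differentiated HepaRG cells in serum-free induction medium exposed 48 h in duplicate to 8 half-log concentrations, top 100 uM, 0.5% DMSO. TP53 mRNA by TaqMan qRT-PCR (Fluidigm), normalized to ACTB, GAPDH, POLR2A; fitted bidirectionally versus DMSO.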

A short description of test [16]: TOX21_p53_BLA_p2_viability: Viability Assessment in the Tox21 HCT-116 p53 Agonism Beta-lactamase Assay, Phase 2 (AID 2283591; active means hit-call score of the fitted dose curve at least 0.9, where 1 is the maximum;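 further: compound exposure lasted 16 h at 37 °C; actives lower the ATP signal meaning cytotoxicity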). A digest of the protocol: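 HCT-116 p53-bla cells (4000/well) rested 5 h at 37C, then received compounds in DMSO (217-fold dilution) for 16 h at 37C, 5% CO2. After the CCF4 read, CellTiter-Glo was added; ATP luminescence was read after 30 min at room temperature.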

Test [17] deals with Cellular tumor antigen p53 (Homo sapiens) (UniProt P04637). Kind of test: TOX21_p53_BLA_p2_ratio: Tox21 HCT-116 p53 Agonism Beta-lactamase Assay, Ratio, Phase 2 (AID 2283592; active means hit-call score of the fitted dose curve at least 0.9, where 1 is the maximum). In short, it runs like this: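 An inducible beta-lactamase reporter in HCT116 cells signals p53 pathway activation. After 16 h chemical exposure at 37C, cells load CCF4-AM substrate for 2 h at room temperature; activity is the cleaved/uncleaved emission ratio relative to DMSO.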
Cellular tumor antigen p53 (Homo sapiens), sequence (P04637 whole entry, looked up): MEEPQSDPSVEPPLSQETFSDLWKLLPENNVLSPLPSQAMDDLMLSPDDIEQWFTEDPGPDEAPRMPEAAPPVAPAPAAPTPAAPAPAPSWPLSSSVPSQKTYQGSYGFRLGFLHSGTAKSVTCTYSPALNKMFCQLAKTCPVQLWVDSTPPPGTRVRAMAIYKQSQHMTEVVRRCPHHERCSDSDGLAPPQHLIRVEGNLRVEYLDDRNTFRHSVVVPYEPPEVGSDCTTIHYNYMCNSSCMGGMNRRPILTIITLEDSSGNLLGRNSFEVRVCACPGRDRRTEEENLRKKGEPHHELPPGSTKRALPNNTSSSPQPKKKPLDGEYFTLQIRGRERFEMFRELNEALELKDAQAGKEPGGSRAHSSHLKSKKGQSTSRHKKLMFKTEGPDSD

Test [18] in a line: TOX21_p53_BLA_p3_viability: Viability Assessment in the Tox21 HCT-116 p53 Agonism Beta-lactamase Assay, Phase 3 (AID 2283593; active means hit-call score of the fitted dose curve at least 0.9, where 1 is the maximum;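 further: cells exposed to compound for 16 h before reading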). In short, it runs like this:
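HCT-116 cells (4000/well) rested 5 h at 37C, then got DMSO compounds by pin tool (217-fold dilution) for 16 h at 37C, 5% CO2. After the bla read, CellTiter-Glo was added and luminescence read at 30 min, room temperature.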

The target of test [19] is Cellular tumor antigen p53 (Homo sapiens) (UniProt P04637). Put plainly: TOX21_p53_BLA_p3_ratio: Tox21 HCT-116 p53 Agonism Beta-lactamase Assay, Ratio, Phase 3 (AID 2283596; active means hit-call score of the fitted dose curve at least 0.9, where 1 is the maximum). A digest of the protocol:
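HCT116 p53-bla cells (4000/well) given compound in DMSO (217-fold dilution) after 5 h, incubated 16 h at 37C. CCF4-AM substrate 2 h at room temperature; 460/530 nm emission ratio, gain fitted against DMSO.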

A short description of test [20]: ATG_XTT_Cytotoxicity: Cytotoxicity Assessment in the Attagene TRANS-FACTORIAL HepG2 Assay (AID 2283584; active means hit-call score of the fitted dose curve at least 0.9, where 1 is the maximum). In short, it runs like this: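 Transfect HepG2 with GAL4-UAS reporter units, dose compound, incubate 24 h, then measure viable cell number by XTT. Fit concentration response against DMSO baseline.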

Nuclear factor erythroid 2-related factor 2 (Homo sapiens), sequence (Q16236 whole entry, looked up): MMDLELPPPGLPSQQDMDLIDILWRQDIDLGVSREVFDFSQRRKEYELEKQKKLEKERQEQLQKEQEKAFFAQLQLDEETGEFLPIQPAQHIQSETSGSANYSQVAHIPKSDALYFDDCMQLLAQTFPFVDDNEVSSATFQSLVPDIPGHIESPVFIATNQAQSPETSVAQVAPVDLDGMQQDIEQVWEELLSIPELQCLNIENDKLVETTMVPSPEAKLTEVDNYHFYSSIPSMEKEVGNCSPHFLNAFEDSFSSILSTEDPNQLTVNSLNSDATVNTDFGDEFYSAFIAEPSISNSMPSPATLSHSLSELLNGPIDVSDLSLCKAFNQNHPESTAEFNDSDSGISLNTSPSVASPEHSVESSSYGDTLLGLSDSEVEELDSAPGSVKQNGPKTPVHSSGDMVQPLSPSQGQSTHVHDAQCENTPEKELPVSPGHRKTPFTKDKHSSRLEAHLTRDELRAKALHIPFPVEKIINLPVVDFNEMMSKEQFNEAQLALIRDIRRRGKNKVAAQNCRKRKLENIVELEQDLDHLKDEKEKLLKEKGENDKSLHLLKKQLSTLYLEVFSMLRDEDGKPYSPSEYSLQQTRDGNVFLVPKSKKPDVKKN
Signal transducer and activator of transcription 3 (Homo sapiens), sequence (P40763 whole entry, looked up): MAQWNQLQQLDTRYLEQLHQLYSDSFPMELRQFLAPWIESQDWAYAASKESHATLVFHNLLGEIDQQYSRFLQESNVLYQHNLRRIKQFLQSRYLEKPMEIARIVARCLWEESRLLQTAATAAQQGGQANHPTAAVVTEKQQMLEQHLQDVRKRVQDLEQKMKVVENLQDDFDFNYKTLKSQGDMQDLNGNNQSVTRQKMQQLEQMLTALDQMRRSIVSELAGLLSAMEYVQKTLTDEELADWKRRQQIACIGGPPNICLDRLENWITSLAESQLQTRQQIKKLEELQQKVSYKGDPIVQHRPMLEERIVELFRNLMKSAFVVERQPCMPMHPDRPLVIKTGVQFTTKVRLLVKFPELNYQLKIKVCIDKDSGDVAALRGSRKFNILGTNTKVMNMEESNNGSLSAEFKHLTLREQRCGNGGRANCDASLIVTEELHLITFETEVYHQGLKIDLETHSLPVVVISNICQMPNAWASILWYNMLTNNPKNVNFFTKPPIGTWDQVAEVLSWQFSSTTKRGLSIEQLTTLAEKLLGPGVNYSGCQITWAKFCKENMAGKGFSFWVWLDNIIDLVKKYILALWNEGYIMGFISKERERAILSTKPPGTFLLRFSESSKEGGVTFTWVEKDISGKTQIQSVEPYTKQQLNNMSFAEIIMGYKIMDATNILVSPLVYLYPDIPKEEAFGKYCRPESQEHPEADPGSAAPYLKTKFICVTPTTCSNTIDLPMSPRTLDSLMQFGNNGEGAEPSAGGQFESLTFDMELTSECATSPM

In general, AC50 refers to the concentration giving half of the maximal activity seen. For `O=C1CCCCC1`, the compound was called inactive in [1], in test [2], in test [3], in [4], in [5] and in [6]. Moreover, the compound was called inactive in test [7], in [8], in [10], in test [11], in test [12] and in test [13]. The outcome in [14] was inactive. In test [9], the AC50 is 0.0538 µM (active).

Regarding `CCC(C)N(C)C(=O)c1cc2ccccc2c(-c2ccccc2Cl)n1` (centres undefined), the concentration at half-maximal activity (AC50) in test [1] is 16.8 µM (active); in [2], 11.1 µM (active); in test [5], 8.44 µM (active); in [11] it was 2.1 µM (active). Further, the compound was called inactive in test [3], in test [4], in test [6], in test [7], in [8] and in test [9]. Moreover, the result in [15], in test [12], in test [13], in test [14], in [16] and in [17] was inactive. Moreover, the result in test [18] and in [19] was inactive.

As for `COC(=O)CCCC(=O)OC`, the call in test [1], in test [2], in test [3], in test [4], in test [6] and in test [7] was inactive. For the same compound, the compound was called inactive in test [8], in [9], in test [10], in test [15], in test [11] and in [12]. The compound was classed as inactive in test [13], in test [14], in [20], in test [16], in [17] and in test [19].

Consider `CCc1cc(C2=C(C(=O)O)N(c3ccccc3C(F)(F)F)S(=O)(=O)c3ccccc32)cc2c1OCO2`, for which the AC50 was 50 µM (active) in test [1]; 50 µM (active) in test [4]; 85.5 µM (active) in test [5]; 79.1 µM (active) in [6]; 87 µM (active) in [10]; 69.5 µM (active) in test [15]. Also, the half-maximal activity concentration (AC50) in test [11] was 1.73 µM (active); in [12], 74.8 µM (active); in test [14], 74.1 µM (active); in test [16] it was 73.7 µM (active). The result in [2], in test [3], in [7], in test [8], in test [9] and in test [13] was inactive. In addition, the outcome in [17], in test [18] and in test [19] was inactive.
